This note sets out measurements from PubChem BioAssay AID493194 (Broad Institute, 2011).

The structures appear in SMILES notation. Results with a measured potency or affinity are listed apart. Results filed as inconclusive are left out. The source made the active and inactive calls.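 How the source made its calls: active means a valid curve of falling signal whose half-effect concentration is at most ten times the top tested dose; inconclusive means flat curve at 30 to 70% inhibition, or poor fit; inactive means signal rise, flat within 30%, or potency beyond limit.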

Scavenger receptor class B member 1 (Mus musculus), sequence (Q61009 whole entry, looked up): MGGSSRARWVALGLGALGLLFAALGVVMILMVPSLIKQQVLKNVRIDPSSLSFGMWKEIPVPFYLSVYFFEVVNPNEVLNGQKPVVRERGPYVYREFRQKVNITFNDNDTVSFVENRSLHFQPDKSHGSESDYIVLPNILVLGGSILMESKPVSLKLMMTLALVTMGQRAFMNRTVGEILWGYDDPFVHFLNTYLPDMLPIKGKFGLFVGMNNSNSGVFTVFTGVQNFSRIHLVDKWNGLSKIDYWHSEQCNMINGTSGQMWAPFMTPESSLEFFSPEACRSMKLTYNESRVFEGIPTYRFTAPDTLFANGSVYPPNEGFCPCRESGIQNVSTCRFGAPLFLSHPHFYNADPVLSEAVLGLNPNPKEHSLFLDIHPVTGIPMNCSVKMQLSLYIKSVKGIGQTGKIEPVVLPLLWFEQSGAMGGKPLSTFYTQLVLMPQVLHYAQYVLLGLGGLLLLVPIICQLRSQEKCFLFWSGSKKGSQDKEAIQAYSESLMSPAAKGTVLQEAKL

The test addresses Scavenger receptor class B member 1 (Mus musculus) (UniProt Q61009). Briefly: mouse SR-BI DiI-HDL uptake blockers – ldlA[mSR-BI] cells, fluorescence, cherry pick, dose response (AID 493194).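 Further: CHO cells lacking LDL receptor and overexpressing mouse SR-BI; cellular uptake of fluorescently labeled HDL measured as cell fluorescence.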 The note with it: CHO ldlA[mSR-BI] DiI-HDL uptake fluorescence, 3 h; series mostly up to 35 µM.
On to `Cc1cccc(N2CCN(C(=O)CN(C)S(=O)(=O)c3ccc4c(c3)CCC(=O)N4)CC2)c1C`, for which the result was inactive.
With `COc1ccc(C)cc1N(CC(=O)NC1CCCC1)C(=O)Cn1nnc(-c2ccc(C)o2)n1` the entry was “inactive”.
`CCCn1c(=O)[nH]c(=O)c2c1nc(-c1ccc(OC(F)(F)C(F)C(F)(F)F)cc1)n2CCOC` (stereo not drawn): the compound was classed as inactive.
Regarding `c1ccc(CCNc2nc(-c3ccncc3)nc3ccccc23)cc1`, the call was inactive.
On to `Oc1csc(Cc2nc(-c3ccc4ccccc4c3)cs2)n1`, for which the compound was classed as inactive.
With `O=C1NCCOC(=O)[C@H](Cc2ccc(F)cc2)C/C=C\C[C@@H]1CC(=O)N(CCO)Cc1ccccc1` the entry was “inactive”.
With `O=C(OCCNc1ncc(C(F)(F)F)cc1Cl)c1ccc(S(=O)(=O)N2CCOCC2)cc1` the entry was “inactive”; with `O=c1cc(N2CCCCC2)c(-c2ccccc2)nn1Cc1cccc(F)c1`, “inactive”; with `CCN(C(=O)COC(=O)c1c(C)c(-c2ccccc2)nc2ccccc12)C1CCS(=O)(=O)C1` (stereo not drawn), “inactive”.
On to `CC(=O)Nc1c(I)c(C(=O)N[C@H]2C(O)O[C@H](CO)[C@@H](O)[C@@H]2O)c(I)c(N(C)C(C)=O)c1I` (stereo partly drawn), for which the result was inactive.
As for `COc1ccc(N2C(=O)C3C(C2=O)C3(c2ccccc2)c2ccccc2)cc1` (stereo not drawn), the compound was called inactive.
With `O=C(CN1CCN(CC(=O)Nc2ccc3c(c2)OC2(CCCCC2)O3)CC1)Nc1cccc(F)c1` the entry was “inactive”; with `Cc1cccc(N2CCN(C(=O)COc3ccc4c(C)cc(=O)oc4c3C)CC2)c1C`, “inactive”; with `Cc1ccc(-c2cc(C(=O)Nc3ccc(S(=O)(=O)Nc4onc(C)c4C)cc3)[nH]n2)c(O)c1`, “inactive”.
As for `CC(C)C(=O)Nc1nc(-c2ccc3c(c2)CCN3C(=O)C2CC2)cs1`, the call was inactive.
On to `O=C(NCCn1cc(SCC(=O)N2CCOCC2)c2ccccc21)c1c(F)cccc1F`, for which the result was inactive.
On to `Cc1ccccc1C(=O)NC1CC2CCCC(C1)N2C(=O)Nc1ccccc1` (stereo not drawn), for which the compound was classed as inactive.
Take `Cc1ccc(C)c(NC(=O)c2ccc3c(c2)N(Cc2ccc(F)cc2)C(=O)CS3=O)c1` (stereo not drawn): the result was inactive.
Consider `O=C(C1=COCCO1)N(Cc1nnc(-c2ccccc2Cl)o1)C1CC1`, for which the call was inactive.
With `O=C(CN1CCOCC1)Nc1nc(-c2ccc3c(c2)CCN3S(=O)(=O)c2ccccc2)cs1` the entry was “inactive”; with `CCOc1ccc(NC(=O)CN2CCN(CC(=O)Nc3ccc(C(=O)OC)cc3)CC2)cc1`, “inactive”; with `CN(Cc1cc(Cl)cc(Cl)c1O)Cc1c(O)ccc2ccccc12`, “inactive”.
With `CC(C)(C)N(Cc1ccccc1)C(=O)COC(=O)CN1C(=O)NC2(CCCC2)C1=O` the entry was “inactive”; with `CCn1c(C)c(C)c2cc(C(=O)Nc3cccc(Cl)c3)ccc21`, “inactive”; with `C[C@@H]1COC(=O)[C@H](NC(=O)OCC2c3ccccc3-c3ccccc32)C/C=C\C[C@@H](CC(=O)N[C@H](CO)Cc2ccccc2)C(=O)N1`, “inactive”.
For the compound `COc1ccccc1C(CC(=O)Nc1ccccc1C)c1ccc(OC(C)C)cc1` (stereo not drawn), the outcome was inactive.
In the case of `CCCC(=O)N1CCc2cc(-c3nc(N)sc3C)ccc21`, the compound was classed as inactive.
`CC(=O)c1cccc(NC(=O)c2ccc3c(c2)CCN3S(=O)(=O)c2ccccc2)c1`: the call was inactive.
With `CC(=O)Oc1ccc(C(=O)Cc2ccc3ccccc3n2)c(O)c1C` the entry was “inactive”; with `COC(=O)[C@]1(CC(C)C)N[C@H](c2ccc(-c3cccc(Cl)c3)cc2)[C@@H]2C(=O)N(C)C(=O)[C@@H]21`, “inactive”; with `CC(C)C(=O)Nc1sc2c(c1-c1nc3ccccc3[nH]1)CCCC2`, “inactive”.
Consider `CCC(C)c1ccccc1N1CC(C(=O)N2CCN(S(=O)(=O)c3cccc([N+](=O)[O-])c3)CC2)CC1=O` (stereo not drawn), for which the result was inactive.
For the compound `O=C(c1ccc(S(=O)(=O)NCc2ccco2)cc1)N1CCN(Cc2ccc3c(c2)OCO3)CC1`, the compound was called inactive.
As for `CS(=O)(=O)N1CCc2cc(C(=O)Nc3cccc([N+](=O)[O-])c3)ccc21`, the compound was classed as inactive.
Consider `COc1ccc(NC(=O)N2CCN(c3nc(-c4cccc(OC)c4)cs3)CC2)cc1`, for which the compound was classed as inactive.
In the case of `COc1ccc(CCC(=O)Nc2ccc(-c3noc(-c4ccc(OC)c(OC)c4)n3)cc2)cc1`, the outcome was inactive.
On to `COc1cc([N+](=O)[O-])ccc1NC(=O)NCC1CCN(Cc2ccc(Cl)cc2)CC1`, for which the call was inactive.
With `Cc1ccc(CCNC(=O)C2CCN(C(=O)c3sccc3-n3cccc3)CC2)cc1`, the result was inactive.
